IkB signaling: IkB Signaling; ABC-DLBCL IkBa-CBG/CBR dual luciferase ratio, 4 h; response scale: scaled: untreated 0%, proteasome inhibitor 100%; Potency, µM (series often up to 57.1 µM), inactives show at the highest dose IkBa stabilization activation; AID 445, 2006; hit rate 0.04% among 110,000; active = well fitted curve in the direction sought with a large enough effect in the signal ratio, not every such curve was filed as active; inconclusive = small, poorly fitted or top-dose-only effect, or a change in a side signal; the % refers to the signal ratio;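 note: the direction sought is a rising ratio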
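In this assay, an IκBα–CBG68 fusion accumulates when IKK-driven degradation is blocked; native CBR normalizes for cell number. OCI-Ly3 cells were treated 4 h with compound and doxycycline, then green and red light read after Chroma-Glo addition.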
CRE Fsk mod: Cell signaling CRE-BLA (Fsk stim). CHO CRE-bla reporter (cAMP response element driving beta-lactamase), forskolin EC10, beta-lactamase ratio. Potency, µM (doses to about 38.2 µM), for the others: at the top dose activity change, negative = inhibition, actives largely listed as activators. hit rate 2.5% among 71,000; active = well fitted activation curve with a large enough effect in the signal ratio, with a control signal flat, not every such curve was filed as active; inconclusive = small, poorly fitted or top-dose-only effect, or effect the other way, or a change in a side signal; the % refers to the signal ratio; note: % of control where 0% means no effect
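Beta-lactamase reporter under a cAMP responsive element in CHO cells; compounds tested in titration series against EC10 NKH 477, 3 h at 37 °C. Read-out: CCF4 FRET ratio 460nm/530nm (excitation 405nm) giving %Activity, fitted to AC50.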
TSHR ag: qHTS Assay for Agonists of the Thyroid Stimulating Hormone Receptor. Thyrotropin receptor (Homo sapiens), P16473. HEK293-CNG-TSHR cells (CNG channel as cAMP sensor), membrane potential dye, cAMP. Potency, µM (titrated, usually from 57.1 µM), inactives show at the highest dose activation, hits mostly activators. hit rate 0.48% among 73,000; active = well fitted activation curve with a large enough effect in the main read-out, with a control signal flat, not every such curve was filed as active; inconclusive = small, poorly fitted or top-dose-only effect, or a change in a side signal; inactive = no such curve, though single readings can be large or run the other way; % of control where 0% means no effect;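 note: the control signal comes from parental cells without the receptor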
Target sequence (P16473 whole entry, looked up): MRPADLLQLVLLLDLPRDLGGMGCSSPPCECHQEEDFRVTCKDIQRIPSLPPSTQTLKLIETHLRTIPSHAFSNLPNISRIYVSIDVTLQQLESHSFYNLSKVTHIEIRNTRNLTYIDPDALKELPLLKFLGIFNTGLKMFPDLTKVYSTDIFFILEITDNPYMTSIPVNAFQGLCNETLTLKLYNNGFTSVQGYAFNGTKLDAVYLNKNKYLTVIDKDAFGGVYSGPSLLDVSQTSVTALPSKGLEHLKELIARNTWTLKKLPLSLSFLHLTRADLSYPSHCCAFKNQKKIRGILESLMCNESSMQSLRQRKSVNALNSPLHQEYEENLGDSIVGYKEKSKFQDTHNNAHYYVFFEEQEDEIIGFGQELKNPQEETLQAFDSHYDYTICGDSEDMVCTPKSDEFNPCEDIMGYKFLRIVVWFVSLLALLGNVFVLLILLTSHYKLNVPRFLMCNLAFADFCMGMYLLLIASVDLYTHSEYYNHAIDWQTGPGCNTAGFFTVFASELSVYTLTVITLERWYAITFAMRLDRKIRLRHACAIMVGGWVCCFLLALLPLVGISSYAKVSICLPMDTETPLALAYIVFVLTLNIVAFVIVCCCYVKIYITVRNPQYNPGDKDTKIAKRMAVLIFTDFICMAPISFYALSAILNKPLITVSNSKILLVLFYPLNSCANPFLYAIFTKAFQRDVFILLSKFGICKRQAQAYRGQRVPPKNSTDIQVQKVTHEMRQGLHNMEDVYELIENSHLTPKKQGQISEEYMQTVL
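HEK 293 cells stably expressing TSHR and a modified CNG channel, with CNG-only parental cells as counterscreen, were preloaded 60 min at room temperature with membrane potential dye containing 100 uM RO 20-1724. Compound exposure was 30 min, and depolarization was read as fluorescence at 590 nm.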
Hsp90 Hop PPI: qHTS Assay for Disrupters of an Hsp90 Co-Chaperone Interaction; Hsp90 C-terminal peptide / TPR2A (Hop) interaction, human; AlphaScreen TPR2A-His6 binding biotin-Hsp90 C-terminal peptide; Potency, µM (highest dose often 57 µM), for inactives: top-dose activity change, negative = inhibition; hit rate 0.44% among 71,000; active = well fitted curve in either direction with a large enough effect; inconclusive = small, poorly fitted or top-dose-only effect, or another doubt; note: % is set by controls: 0 for no effect and ±100 for the full control effect
HEK293 cAMP cs: qHTS Assay for Agonists of the Thyroid Stimulating Hormone Receptor: Activators of Intracellular cAMP Concentrations in Parental HEK 293; parental HEK293 CNG cAMP sensor, membrane potential fluorescence; hit rate 2.5% among 73,000; Potency, µM (top dose mostly 57.1 µM), inactives show at the highest dose activation, hits mostly activators; AID 938, 2007; active = well fitted activation curve with a large enough effect; inconclusive = small, poorly fitted or top-dose-only effect; inactive = no such curve, though single readings can be large or run the other way; note: % of control where 0% means no effect; nearly all actives have a fitted effect of over 55% in size
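Parental HEK 293 cells stably expressing a cAMP-gated CNG channel were loaded with membrane potential dye containing 100 uM RO 20-1724 for 60 min. Compound added for 30 min; depolarization read as fluorescence intensity at 590 nm.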
* hit, by the source's call; u = inconclusive; x = no result shown; [ ] = remark or other dose. This is a sample that favours compounds with a hit; in the whole collection about 3.5% have one here. Potency is the fitted concentration of half-maximal effect.

SMILES | IkB signaling | CRE Fsk mod | TSHR ag | Hsp90 Hop PPI | HEK293 cAMP cs
C[C@@H](N)C1CCC(C(=O)Nc2ccncc2)CC1 (stereo partly drawn) | x | x | -5.0% | x | -6.7%
COc1ccc(-n2nc(C(=O)Nc3ccc(Cl)cn3)c3c4ccccc4n(C)c3c2=O)cc1 | -1.9% | x | x | x | x
Nc1nc(SC/C=C\c2ccccc2)c2[nH]cnc2n1 | -0.8%[11.4 µM] | u | -4.2%[11.4 µM] | 0.5%[11 µM] | -3.0%[11.4 µM]
Cc1cc(N2CCCCC2)n2ncc(-c3ccc(Cl)cc3)c2n1 | u | u | 0.8% | 25.1µM* | 2.8%
COC(=O)[C@@]1(Cc2ccccc2)[C@H]2c3cc(C(=O)N4CCCC4)n(Cc4ccc(C(F)(F)F)nc4)c3C[C@H]2CN1C(=O)c1ccccc1 | x | u | u | -10.1% | 1.58µM*
O=C(c1cccc(F)c1)N1CCC2(CCCN(c3cccc(-c4ccccc4)c3)C2)CC1 | 1.3%[11.4 µM] | -7.1% | u | -9.7% | 1.26µM*
CCC(c1nnnn1Cc1cccs1)N1CCN(c2nc3ccccc3s2)CC1 (stereo not drawn) | u | u | u | 2.4% | 31.6µM*
CCOC(=O)CSc1nc2c(sc3ccccc32)c(=O)n1Cc1ccc(OC)cc1 | -0.6% | x | x | x | x
N#Cc1c(NC(=O)CSC2=NCCS2)sc2c1CCCC2 | 12.4% | 11.8% | u | -4.1% | u
CC(C)Cn1c2nc3ccccc3nc2c2c(=O)n(CCN3CCOCC3)cnc21 | 0.4% | u | 10.6% | -5.3% | 8.9%
CCCC(c1nnnn1Cc1ccco1)N1CCN(C2CCCC2)CC1 (stereo not drawn) | -0.1% | -6.5% | u | -2.5% | 15.8µM*
CCC(C)(C)n1nnnc1C(c1ccncc1)N1CCN(c2cccc(OC)c2)CC1 (stereo not drawn) | -0.7% | 1.1% | u | -5.1% | 2.51µM*
Cc1ccc(C(=O)CSc2nnc(COc3cccc(C)c3)o2)cc1 | u | 0.5% | u | 27.2% | u
C[C@H]1COC(=O)[C@H]2CCCN2C(=O)[C@@H](C)COC(=O)[C@H]2CCCN2C1=O | x | x | -3.4%[11.4 µM] | x | 0.2%[11.4 µM]
COCC(=O)N1CCC2(CC1)CN(C(=O)Nc1ccccc1)C2 | 0.4%[11.4 µM] | 1.1% | 0.6% | -3.3% | -1.7%
CCn1cc(C(=O)NCc2cccs2)c(=O)c2cc(S(=O)(=O)N3CCOCC3)ccc21 | 3.1% | 20µM* | -0.5% | -1.3% | -2.7%
COC(=O)[C@@]1(Cc2ccc(F)cc2)[C@H]2c3cc(C(=O)N4CCCC4)n(Cc4ccc(C(F)(F)F)nc4)c3C[C@H]2CN1C(=O)c1ccccc1 | x | -25.7% | u | -8.1% | u
Cc1ccc(S(=O)(=O)N2CCCCC2C(=O)NCc2ccco2)cc1 (stereo not drawn) | 8.4% | u | 15.8µM* | -13.7% | 3.3%
CCC(C)C(NC(=O)c1ccccc1NC(=O)c1ccco1)C(=O)O (stereo not drawn) | -2.8% | -1.1% | -4.4% | -2.3% | 2.0%
CCOc1ccc(-c2nn3c(-c4ccc(F)cc4)nnc3s2)cc1 | 0.3% | 8.9% | x | 2.9% | 24.2%
O=C1c2ccccc2C(=O)N1c1ccc(-c2nc3ccccc3o2)cc1 | 1.0% | -0.1% | -6.7% | -1.2% | 3.0%
Cc1ccc(CNC(=O)C2CCN(S(=O)(=O)c3cn(C)cn3)CC2)cc1 | 0.5% | x | x | x | x
C=CCn1c(NC(=O)c2ccco2)c(S(=O)(=O)c2ccccc2)c2nc3ccccc3nc21 | 1.7% | 10µM* | 8.2% | 1.4% | -1.4%
Clc1ccc(OCc2nn3c(-c4ccncc4)nnc3s2)cc1 | -0.4% | 13.2% | u | 2.3% | 31.6µM*
N#Cc1nc(-c2cccc3ccccc23)oc1NCCN1CCOCC1 | 2.2% | 10µM* | 0.2%[11.4 µM] | 14.7% | -26.9%
FC(F)(F)c1cc(CO[C@H]2CCCN[C@H]2c2ccccc2)cc(C(F)(F)F)c1 | u | u | u | -7.6% | 20µM*
COc1cc(C(c2sc3nc(C)nn3c2O)N2CC(C)OC(C)C2)cc(OC)c1OC (stereo not drawn) | u | 12.6µM* | -12.3% | 5.4% | 3.7%
COc1cc(C2Nc3cccc4cccc(c34)N2)ccc1OC(C)=O | 0.7% | -7.9% | u | -2.8% | 1.26µM*

High-throughput results: PubChem, National Center for Advancing Translational Sciences (NCATS)
